Legend:
Assay type in all cases: functional
Plasmodium falciparum [1] = experiment: GSK_TCMDC: Inhibition of Plasmodium falciparum 3D7 in whole red blood cells, using parasite LDH activity as an index of growth. Test compounds present at 2uM
Plasmodium falciparum [2] = experiment: GSK_TCMDC: Inhibition of Plasmodium falciparum Dd2 in whole red blood cells, using parasite LDH activity as an index of growth. Test compounds present at 2uM
HepG2 = experiment: GSK_TCMDC: Percent inhibition of human HepG2 cell line. Test compounds present at 10uM.

| Compound | Inhibition (Plasmodium falciparum [1]) | Inhibition (Plasmodium falciparum [2]) | Inhibition (HepG2) |
| --- | --- | --- | --- |
| Cc1cc(CNCCCCCCNCc2ccc(Cl)cc2)ccc1O | 96% | 0% | 23% |
| O=C(CN1CCN(S(=O)(=O)C=Cc2ccccc2)CC1)Nc1cc(C(F)(F)F)ccc1Cl | 96% | 63% | 23% |
| Cc1onc(-c2ccccc2)c1-c1nc(NC2CCCC(C)C2)no1 (centres undefined) | 100% | 46% | 22% |
| COc1ccccc1C(C)NCC(=O)Nc1ccccc1Sc1ccccc1 (centres undefined) | 89% | 7% | 0% |
| CCCc1cc(NC2CCN(C)CC2)nc(Nc2ccc(F)cc2)n1 | 95% | 16% | 20% |
| Cc1ccc(Nc2nc(N/N=C/c3cccc(O)c3)nc(Nc3ccc([N+](=O)[O-])cc3)n2)cc1C | 100% | 69% | 0% |
| Br.Cn1c(=N)n(CC(=O)OCc2ccc(OCc3ccccc3)cc2)c2ccccc21 | 100% | 74% | 5% |
| COc1ccc2c(NN=Cc3ccccc3)ccnc2c1 | 100% | 98% | 18% |
| Cc1nc(-c2cccc(Nc3nccc(NCC(O)c4ccccc4)n3)c2)cs1 (centres undefined) | 99% | 82% | 43% |
| COc1cc(NC(=O)c2sc(-c3ccc(Cl)cc3)cc2NC(=O)CN2CC[C@@H](O)C2)ccc1OCCN1CCCC1 | 90% | 79% | 56% |
| COc1ccc2c(c1)CC(C)(C)NC2CCCCCCCCC1NC(C)(C)Cc2cc(OC)ccc21.O=C(O)C(=O)O (centres undefined) | 98% | 62% | 42% |
| CCC(CSC1CCCCC1)N(C)CCN(C)C(CC)CSC1CCCCC1.Cl (centres undefined) | 98% | 98% | 84% |
| COc1cccc(OC)c1C(=O)Nc1cccc(-c2nn3ccccc3c2-c2ccnc(Nc3cccc(F)c3)n2)c1 | 95% | 38% | 3% |
| C[C@H](NC(=O)C1CCCC1)C(=O)Nc1ccc(-c2ccc(-c3nc4cc(C(F)(F)F)ccc4[nH]3)cc2)cc1 | 99% | 70% | 34% |
| CC(=O)OCCN1C(=O)c2ccc3c4c(ccc(c24)C1=O)C(=O)N(CCOC(C)=O)C3=O | 94% | 1% | 2% |
| Br.C=CCNC(CCCCC)c1ccc(OCCOc2ccc(C(CCCCC)NCC=C)cc2)cc1 (centres undefined) | 88% | 48% | 100% |
| O=C(O)C(F)(F)F.Oc1ccc(CCNc2nc(NCc3ccccc3Oc3ccc(C(F)(F)F)cc3)nc(N3CCNCC3)n2)cc1 | 86% | 2% | 26% |
| O=C(Cc1ccccc1)NC(CCN1CCC(O)(c2cccc(C(F)(F)F)c2)CC1)c1ccc(Cl)c(Cl)c1 (centres undefined) | 96% | 32% | 25% |
| CC(=O)c1cccc(NC(=O)c2ccc(Cl)c(S(=O)(=O)N3CCc4ccccc43)c2)c1 | 93% | 11% | 13% |
| COCCN1CCN(Cc2ccc(-c3cccc(-c4nc5ccccc5[nH]4)c3)cc2)CC1.O=C(O)C(F)(F)F | 93% | 10% | 32% |

| Compound | Inhibition (Plasmodium falciparum [1]) | Inhibition (Plasmodium falciparum [2]) | Inhibition (HepG2) |
| --- | --- | --- | --- |
| CC(C)(C)NCCN(Cc1ccc(-c2ccc(C(F)(F)F)cc2)cc1)C(=O)Cn1c(CCc2cccc(F)c2F)nc(=O)c2ccccc21 | 99% | 68% | 46% |
| CN(C)C(=O)O[C@@H]1CN[C@H](C#Cc2cc3ncnc(Nc4ccc5c(cnn5Cc5cccc(F)c5)c4)c3s2)C1.Cl | 97% | 68% | 0% |
| COCCn1c(C)nc2ccccc2c1=O | 89% | 67% | 0% |
| O=C(Nc1ccnc(-c2cccnc2)n1)c1cc(C(F)(F)F)cc(C(F)(F)F)c1 | 95% | 12% | 22% |
| Cc1cc(N[C@@H](CC(C)C)C(=O)Nc2ccccc2)nc(NCC2CCCCC2)n1.O=C(O)C(F)(F)F | 100% | 95% | 8% |
| O=C(N[C@@H](CC1CCCCC1)C(=O)NC1CCCc2ccccc21)c1ccc(O)c(-c2ccc(Cl)c(Cl)c2)c1 (some centres undefined) | 98% | 99% | 1% |
| CC(=O)Nc1ccc(C(=O)Nc2ccc(-c3cccc(-c4nc5cc(F)ccc5[nH]4)c3)cc2)cn1 | 100% | 84% | 13% |
| Cc1cccc2nc(-c3cccc(-c4cccc(NC(=O)C(C)CN(C)C)c4)c3)[nH]c12 (centres undefined) | 100% | 97% | 16% |
| CC(C)C[C@H](NC(=O)c1ccc(OCCN2CCOCC2)cc1)C(=O)NC(/C=N/N1CCCC1=O)C(C)C (some centres undefined) | 90% | 81% | 3% |
| O=C(Nc1cccc(-c2cccc(-c3nc4cc(C(F)(F)F)ccc4[nH]3)c2)c1)Nc1ccc(F)c(F)c1F | 99% | 100% | 71% |
| Cn1nc(-c2cccc(CN[C@@H]3CCc4ccc(O)cc43)c2)c2cnc(NCCCN3CCCC3)nc21 | 100% | 0% | 9% |
| CC(O)C(=O)O.COc1cc(Cc2cnc(N)nc2N)c2c(c1OC)OC(C)(C)C=C2 | 93% | 2% | 7% |
| O=C(O)C(F)(F)F.OCC1CCN(Cc2cccc(-c3cccc(-c4nc5cc(C(F)(F)F)ccc5[nH]4)c3)c2)CC1 | 100% | 100% | 24% |
| CO/C(=C\C=C\c1cc2cc(Cl)c(Cl)cc2[nH]1)C(=O)NC1CC(C)N(C)C(C)C1 (centres undefined) | 97% | 57% | 64% |
| COc1ccc2ncc(F)c(CCN3CC[C@H](NCc4cc5c(s4)CCCN5)[C@H](O)C3)c2n1.Cl | 96% | 16% | 2% |
| Cl.N#Cc1ccc(NC(=O)c2ccc(Cc3ccc4c(c3)CCN(C3CCC3)CC4)cn2)cc1 | 91% | 2% | 66% |
| COc1ccccc1CNC(=O)c1nn(-c2ccc(Cl)cc2)c(=O)c2ccccc12 | 100% | 80% | 0% |
| FC(F)(F)c1ccc(N2CCCN(Cc3cccc(-c4ccccc4CNCc4ccc5c(c4)OCO5)c3)CC2)nc1.O=C(O)C(F)(F)F | 87% | 11% | 23% |
| CN1CCC(NCc2cccc(-c3nn(C)c4nc(NC5CCCC5)ncc34)c2)CC1 | 98% | 44% | 1% |
| Cc1noc(-c2ccccc2)c1NC(=O)N1CCN(CCCCCCNC(=O)/C=C/c2ccc(Cl)c(Cl)c2)CC1 | 95% | 1% | 6% |

| Compound | Inhibition (Plasmodium falciparum [1]) | Inhibition (Plasmodium falciparum [2]) | Inhibition (HepG2) |
| --- | --- | --- | --- |
| CC(Nc1ccc2c(c1)CCC2)C(=O)Nc1cc(C(F)(F)F)ccc1N1CCOCC1 (centres undefined) | 100% | 100% | 0% |
| Cc1cccc(-n2c(Nc3ccc(C)c(Cl)c3)nc3ccc(S(=O)(=O)NC(C)C(C)C)cc32)c1 (centres undefined) | 97% | 97% | 0% |
| CCOc1ccc(NC(=O)c2ccc(NCCCN3CC(C)CC(C)C3)c([N+](=O)[O-])c2)cc1 (centres undefined) | 100% | 60% | 3% |
| CC(=O)N1N=C(c2ccccc2)Sc2c1nc(-c1ccc(Cl)cc1)n2C(C)=O | 94% | 18% | 0% |
| Cc1cc(NCCC(=O)NCCOc2ccccc2)nc(NCc2ccccc2C)n1.O=C(O)C(F)(F)F | 92% | 29% | 17% |
| CC(=O)Nc1cccc(C(=O)Nc2cccc(-c3ccc(-c4nc5cc(F)ccc5[nH]4)s3)c2)c1 | 94% | 30% | 88% |
| Cn1cncc1-c1ccc2ncnc(Nc3ccc(OCc4ccccc4)cc3)c2c1 | 100% | 99% | 4% |
| Cc1cc(NC(=O)NCCN2CCC(NC(=O)c3cccc(Br)c3)C2)c2ccccc2n1.O=C(O)C(F)(F)F (centres undefined) | 100% | 60% | 0% |
| Cc1cc(N2CCN(CC3CCN(C)CC3)CC2)nc(Nc2ccc(Cl)cc2)n1 | 99% | 89% | 20% |
| O=c1c(NCCCN(Cc2ccc(F)cc2)c2ccccn2)c(NCc2ccncc2)c1=O | 100% | 95% | 30% |
| O=C(O)C(F)(F)F.O=[N+]([O-])c1cnc(Nc2ccccc2O)nc1Nc1ccccc1O | 98% | 80% | 24% |
| NC1CCN(c2nc(NCCc3ccc(O)cc3)nc(NCc3ccccc3-c3ccccc3)n2)CC1.O=C(O)C(F)(F)F | 99% | 32% | 14% |
| Cc1ccc(NC(=O)C(C)Sc2nnc(-c3ccccc3Br)[nH]2)cc1 (centres undefined) | 89% | 90% | 2% |
| O=C(Nc1ccc(Oc2ccc(OC(F)(F)F)cc2)cc1)c1ccco1 | 90% | 71% | 5% |
| COc1cc(-c2[nH]c(-c3ccc(OCCN(C)C)cc3)cc2-c2ccncc2)ccc1Cl.Cl | 93% | 33% | 3% |
| O=C(NCC1CCC(C(=O)NC2CCCc3ccccc32)CC1)c1ccc(O)c(-c2ccc(Cl)c(Cl)c2)c1 (centres undefined) | 93% | 86% | 0% |
| COc1ccccc1CN1CCC(NC(=O)c2ccc(-c3ccc(N(C)C)cc3)s2)CC1.O=C(O)C(F)(F)F | 90% | 38% | 29% |
| O=C(Nc1ccc(Cl)cc1)Nc1ccc2nonc2c1 | 94% | 77% | 0% |
